Only a selection was taken, and hits are over-represented in it overall.
Algae TAG accum – inducers of triacylglycerol accumulation in Chlamydomonas reinhardtii algae; calls only at 10 µM (by protocol); Chlamydomonas reinhardtii TAG, Nile Red fluorescence, 72 h; 0.84% of 44,000 active; call rule not given here;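 further: hits raise Nile Red signal meaning more stored TAG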
An asterisk follows results filed as active; i = inactive; + = active, no number.

SMILES	Algae TAG accum
CC(C)(Oc1ccc(Cl)cc1)C(=O)Nc1ccccc1Br	i
C=C(C)CN(CC)C(=O)C1CCN(Cc2cccnc2)CC1	i
Brc1csc(CN2CCOCC2)c1	i
C1=CC2CC1CC2CN1CCN(Cc2ccccn2)CC1 (stereo not given)	i
COc1ccc(C(=O)Nc2sc3c(c2C(N)=O)CCC(C)C3)c(OC)c1 (stereo not given)	+
COc1ccc(Br)cc1CN(C)CCN(C)C	i
O=S(=O)(c1ccc(F)cc1)N1CCN(C2CCCC2)CC1	i
C/C(=C\c1ccccc1)CN1CCOCC1	i
c1ccc(CN2CCC(NC3C4CC5CC(C4)CC3C5)CC2)cc1 (stereo not given)	i
NCCNc1ccc(C(=O)Nc2cccc(Cl)c2)cc1[N+](=O)[O-]	i
CN1CCN(C2Cc3ccccc3C2)CC1	i
Brc1ccccc1OCCCN1CCOCC1	i
CC1CCN(S(=O)(=O)c2ccc(Cl)c(C(=O)Nc3cccc([N+](=O)[O-])c3)c2)CC1	i
NC(=O)c1cc(NC(=O)c2cccc([N+](=O)[O-])c2)cc(C(N)=O)c1	i
O=[N+]([O-])c1ccccc1S(=O)(=O)N1CCN(c2ccc(F)cc2)CC1	i
O=C(/C=C\c1ccco1)Nc1ccc(NC(=O)c2cccs2)cc1	i
O=C(Nc1ccccc1C(=O)NCc1cccnc1)c1ccc(F)cc1	i
C=CCNC(=O)C(=O)Nc1c(C)cccc1C	i
Clc1ccc(CN2CCC(N3CCCCCC3)CC2)cc1	i
COc1ccc(NC(=O)c2ccc(C(=O)c3ccccc3)cc2)cc1	i
O=C(CCCOc1ccccc1)Nc1ccc(F)cc1F	i
CC(C(=O)NC1CCCCCC1)N(c1ccccc1)S(C)(=O)=O (stereo not given)	i
c1ccc(OCCN2CCCC2)cc1	i
O=C(c1ccc2c(c1)C1C=CCC1C(c1ccc([N+](=O)[O-])cc1)N2)N1CCCCCC1 (stereo not given)	i
CC1CCC(N2CCN(c3ccccc3)CC2)C1 (stereo not given)	+
SMILES	Algae TAG accum
O=S(=O)(NC1CCCCCC1)c1ccc2c(c1)OCCO2	i
CCOc1ccc(OCCOCCN2CCOCC2)cc1	i
COc1ccc2c(Cl)c(C(=O)N3CCCCC3)sc2c1	i
O=C(NCc1ccco1)C1C2C3CCC(C3)C12 (stereo not given)	i
O=C(Nc1ccc(S(=O)(=O)N2CCCC2)cc1)c1ccc(Cl)cc1Cl	+
COc1ccc(OCCNC(=O)c2ccc(SC)cc2OC)cc1	i
CC(C)NC(=O)c1ccccc1NC(=O)c1ccc(Cl)cc1	+
CCN(Cc1ccccc1)C(=O)C1CCNCC1	i
CN1CCN(CCCOc2ccc(C(C)(C)c3ccccc3)cc2)CC1	i
CCOc1c(Cl)cc(C(=O)Nc2cccc([N+](=O)[O-])c2)cc1Cl	+
COc1ccccc1N(CC(=O)N1CCCCC1)S(=O)(=O)c1ccc(C)cc1	i
NS(=O)(=O)c1ccc(CNC(=O)c2cc(-c3ccc4c(c3)OCO4)nc3ccccc23)cc1	i
O=C(COc1ccc(Cl)cc1)Nc1nccs1	i
c1ccc2c(c1)CCN(Cc1ccc3c(c1)OCO3)C2	+
COc1ccccc1N1CCN(C2CCN(Cc3cccc(F)c3)CC2)CC1	+
C=C(C)CN(CC)C(=O)C1CCN(Cc2ccc(Cl)cc2)CC1	+
Cc1cc(I)ccc1S(=O)(=O)NCCCN1CCOCC1	+
CCCC(=O)Nc1ccc(NC(=O)COc2ccc(C)c(C)c2)cc1	i
COc1ccccc1NC(=O)/C(=C\c1cccc([N+](=O)[O-])c1)NC(=O)c1cccs1	i
Cn1c(=O)c([N+](=O)[O-])c(N2CCN(CCOc3ccc(Cl)cc3)CC2)c2ccccc21	i
CC1(C)CC(=O)c2c(CC3CC(=O)NC(=O)C3)nn(-c3ccccc3)c2C1	i
Cc1ccc(C(=O)CSc2n[nH]c(-c3ccncc3)n2)c(C)c1	i
CC(C)C(=O)Nc1ccc(NC(=O)COc2ccc(Br)cc2)cc1	i
NC(=O)c1cc(-c2ccccc2)sc1N	i
CC1CCc2sc3ncnc(NCc4cccnc4)c3c2C1 (stereo not given)	i
SMILES	Algae TAG accum
COc1cc(C)c(CN2CCCN(C)CC2)cc1C	+
Clc1ccc(Cl)c(OCCCCN2CCNCC2)c1	+
COc1ccc(-c2cc(=O)[nH]c(SCC(=O)Nc3ccc(Cl)cc3C)n2)cc1	i
Cc1ccc(OCCCCN2CCOCC2)c(Br)c1	i
CC(Oc1ccccc1)C(=O)Nc1ccc(C(=O)Nc2ccccc2C(=O)O)cc1 (stereo not given)	i
Cc1nnc(NC(=O)CSc2nnnn2-c2ccc3c(c2)OCO3)s1	i
